uPA surface inh: inhibitors of cell surface uPA generation; cell surface uPA generation assay, qHTS; 330,000 tested, 0.31% active; Potency, µM (titrated, usually from 38.3 µM), most hits filed as inhibitors; active means well fitted inhibition curve with a large enough effect; inconclusive means small, poorly fitted or top-dose-only effect; inactive means no such curve, though single readings can be large or run the other way; tested in mouse RAW 264.7 cells; further: nearly all actives have a fitted effect of over 55% in size
TGFb inhibitor: blocks TGF-b signaling | HepG2 CAGA-GFP TGF-b/SMAD3 reporter, GFP fluorescence, 18 h; TGF-beta stimulated, 500 pg/mL final | Potency, µM (titrated, usually from 46.1 µM), hits mostly inhibitors | 410,000 tested, 1.2% active; further: nearly all actives have a fitted effect of over 65% in size
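HEPG2 CAGA-GFP reporter cells (1000/well, DMEM with 1% FBS) received compounds, then recombinant TGF-beta at 500 pg/mL final for 18 hours at 37 degrees C. Per-cell GFP summed per well was normalised to unstimulated and stimulated DMSO controls before curve fitting.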
S2 tox: viability counter-screen for ATXN expression inhibitors | S2 cells (HEK-293 line with an ATXN2-luciferase reporter) viability, CellTiter-Fluor protease fluorescence, 24 h | Potency, µM (series often up to 56.7 µM), hits mostly cytotoxic | 400,000 tested, 0.49% active | AID 651635; further: nearly all actives have a fitted effect of over 40% in size
HepG2 tox: counter-screen for TGF-b inhibitors: cytotoxicity in HepG2 cells; 410,000 tested, 0.76% active; HepG2 CAGA-GFP viability, ATP luminescence, 18 h; Potency, µM (highest dose often 46.1 µM), usual class: cytotoxic
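HepG2 CAGA-GFP cells (1000/well, DMEM with 1% FBS) received compound, then TGF-beta at 500 pg/mL final, and were incubated 18 hours at 37 degrees C. Viability was read by CellTiter-Glo luminescence. Media-only wells were set as complete cell-killing and DMSO as no toxicity.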
Giardia killer: kills Giardia lamblia. Giardia lamblia trophozoite viability. activity change, % at 7.66 µM, hits read low. 340,000 tested, 0.15% active. AID 540267; in the data active means activity change below about -80%; inconclusive means between about -30% and that limit;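 further: parasites exposed to compound for two days anaerobically before the ATP read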
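Giardia trophozoites, 100 cells per well, were exposed to compounds for 48 hrs at 37 deg C under anaerobic conditions; viability was then read as ATP content by bioluminescence after 15-30 min at room temperature.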
ATXN2 expr inh: ATXN2 expression inhibition; 360,000 tested, 0.72% active; Potency, µM (series often up to 57 µM), actives largely listed as inhibitors; AID 1745845; HEK-293 ATXN2-luciferase reporter, luminescence, 24 h; further: nearly all actives have a fitted effect of over 55% in size
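ATXN2-luciferase reporter cells (luciferase flanked by upstream and downstream ATXN2 gene portions) were treated 24 h at 37 °C with compounds at up to 57 uM. SteadyGlo luminescence gave expression; GF-AFC fluorescence gave viability.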
A number is an active result; 0 = inactive; ? = inconclusive; - = no result given; ! = a repeat was not active. A selection: hits, their analogues and other compounds. The true share with any hit is near 2.6%. Unless noted, the call rests on the fitted dose curve; in most records, active means well fitted curve in the direction sought with a large enough effect; inconclusive means small, poorly fitted or top-dose-only effect, or another doubt; inactive means no such curve, though single readings can be large; an effect the other way counts as inactive or inconclusive.

SMILES	uPA surface inh	TGFb inhibitor	S2 tox	HepG2 tox	Giardia killer	ATXN2 expr inh
O=C(N[C@@H](Cc1ccccc1)C(=O)CCl)OCc1ccccc1	?	?	16µM	0	0	28µM
Cc1ccc2nc(-c3ccccc3)cn2c1	0	0	0	0	?	5.01µM
Cc1cccc(CNC(=O)c2cnn(-c3nccc(-c4cccs4)n3)c2C2CC2)n1	-	-	0	-	-	-
O=[N+]([O-])/C=C/c1cc2ccccc2[nH]1	?	?	?	20µM	0	-
Cc1cc(NCCCn2ccnc2)n2nc(-c3ccc(Cl)cc3)cc2n1	0	0	0	0	0	0
Cc1cccnc1C(NC(=O)C1CCN(Cc2ccc(Cl)cc2)CC1)c1ccccc1 (stereo not given)	-	0	0	0	-	0
CC(NC(=O)c1ccco1)c1nnc2n1CCN(Cc1ccc(N3CCCC3)cc1)CC2 (stereo not given)	-	-	0	-	-	-
CCCCCn1c(NC(=O)c2ccco2)c(S(=O)(=O)c2ccc(C)cc2)c2nc3ccccc3nc21	0	?	0	0	0	0
CCOC(=O)COc1cccc2c(=O)n(CC(=O)NCc3ccccc3)ccc12	0.199µM	0	?	0	0	-
CCOc1ccc(-c2cccc(NS(=O)(=O)c3c(C)cc(C)cc3C)c2)nn1	-	20µM	?	0	-	?
COc1ccc(CCNC(=O)COC(=O)/C=C/c2ccc3c(c2)OCO3)cc1OC	0	0	0	0	0	0
CC(=O)N(C)C1=C(N2CCOCC2)C(=O)c2ccccc2C1=O	-	1.58µM	3.55µM	0.562µM	0	1.41µM
CCCC1=NN2C(=N)/C(=C\c3cc(C)n(Cc4ccccc4)c3C)C(=O)N=C2S1	0	?	0	0	0	-
COc1cccc2sc(N3CCN(C(=O)c4ccc([N+](=O)[O-])o4)CC3)nc12	0	?	0	0	-87	?
CCC[C@H]1C[C@H](C(=O)N[C@@H]([C@@H]2O[C@@H](SC)[C@@H](O)[C@@H](O)[C@@H]2O)[C@H](C)Cl)N(C)C1	-	-	-	-	-	0
Cc1cc(C)cc(N(C)S(=O)(=O)c2nnc(NC(=O)COc3ccc(C)c(C)c3)s2)c1	-	0	-	0	-	-
COc1ccc(/C=N/Nc2ccc(C(=O)O)cc2)c(OC)c1OC	0	0	0	0	0	0
O=C(CN1C(=O)c2ccccc2S1(=O)=O)c1ccccc1F	0	0	0	0	0	7.94µM
O=C(O)c1cccc(COc2ccc3c(c2)CCC3)c1	0	0	0	0	0	?
COc1ccc(Nc2ccc3c(c2)=NC2(CCCCC2)[N+]=3[O-])cc1	0	3.2µM	-	13µM	0	?
COc1cccc(-c2cc3c(c(OC)c2)OCCN(S(=O)(=O)c2ccccc2OC(F)(F)F)C3)n1	-	-	0	-	-	-
Cc1ccc2nc(-c3ccc(O)c(O)c3)cn2c1	0	0	0	0	?	?
COC(=O)[C@]12CCC(C)(C)C[C@@H]1[C@@H]1C(=O)C=C3[C@@]4(C)C=C(C#N)C(=O)C(C)(C)[C@@H]4CC[C@@]3(C)[C@]1(C)CC2	-	-	2.51µM	-	-	1.72µM
C(=C\c1ccc2ccccc2n1)/c1ccc2ccccc2n1	-	0	-	0	-	-
COc1cc(C(=O)NC2CCN(C)CC2)ccc1Nc1ncc2c(n1)N(C1CCCCC1)CCC(=O)N2C	?	?	?	12.6µM	0	0
SMILES	uPA surface inh	TGFb inhibitor	S2 tox	HepG2 tox	Giardia killer	ATXN2 expr inh
CCOc1ccccc1C(=O)Nc1ccc2nc3c(c(Nc4ccc(OC)c(OC)c4)c2c1)CCCC3	-	?	-	10µM	-	-
CN(C)/[N+]([O-])=N\Oc1cc(OC(=O)c2ccc(N)cc2)c([N+](=O)[O-])cc1[N+](=O)[O-]	-	0	-	0	-	-
CC(C)CN(CC(C)C)c1ccc(/C=C/c2ccnc3ccccc23)cc1	-	0	-	0	-	-
COc1ccc(-c2nc3ccccc3o2)cc1NC(=O)COc1ccc(C)cc1	-	0	-	0	-	-
COc1cccc2nc(-c3cccs3)nc(NN3C(=O)C=C(C)C3=O)c12	-	-	-	-	-	6.11µM
S=C1NC[C@H](CC2CCCCC2)N1CC1CCCCC1	0	?	18µM	0	0	32µM
CC(=O)SCC(CC(=O)c1ccc(C)cc1)C(=O)O (stereo not given)	-	-	0	-	-	0
COc1cc(/C=C/c2ccc3cccc(O)c3n2)cc(OC)c1OC	0	?	?	0	0	15.8µM
Cc1ccc(CNc2nc(C)c(-c3ccn(CCN4CCOCC4)n3)s2)o1	-	-	0	-	-	-
Cc1cc(C)cc(NC(=O)c2ccc([N+](=O)[O-])o2)c1	0	11µM	?	13µM	-95	?
Cc1ccc(NC(=O)CSc2ccccc2)cc1S(=O)(=O)N1CCCCC1	0	?	?	0	0	0
CNc1c(Br)cc(/C=C2\C=C(C(O)c3cc(Br)c(NC)c(Br)c3)c3ccccc32)cc1Br (stereo not given)	-	0	-	0	-	-
CC(C)(C)c1ccc(O)c(O)c1	?	0	70.8µM!	0	0	39.8µM!
COc1ccccc1CC(=O)Nc1ccc2nc(Nc3cccc(C(F)(F)F)c3)cc(C)c2c1	-	0	0	0	-	0
COc1ccc(-n2nnnc2SCC(=O)N2CCOCC2)cc1	0	0	0	0.56µM	0	0
COc1cc(NC(=O)c2csc(N)n2)cc(C(=O)Nc2cccc(C(F)(F)F)c2)c1	?	?	17.8µM	0	0	?
COc1cc(CN2CCc3nnc(C(NS(C)(=O)=O)C(C)C)n3CC2)ccc1F (stereo not given)	-	-	0	-	-	-
Cc1[nH]c2ccccc2c1C(C[N+](=O)[O-])c1ccco1 (stereo not given)	0	0	0	0	0	0
CCCCOc1c(C(=O)c2c(F)cc(C)cc2F)cnc2n[nH]cc12	-	-	-	-	-	9.7µM
COc1cccc(OC)c1C(=O)NNC(=O)c1cccc(COc2ccc3c(c2)CCC3)c1	0	0	0	0	0	5.6µM
Cc1cc(NCc2ccccn2)n2ncc(-c3ccc(Cl)cc3)c2n1	0	11µM	?	0	0	0
Cc1ccc(-c2noc(CCC(=O)NCCN3CCOCC3)n2)cc1	0	0	0	0	0	0
CCN1CCN(CCNC(=O)c2ccc(/C=C3/Sc4ccccc4N(Cc4ccccc4C)C3=O)cc2)CC1	0	17.8µM	?	0	0	?
N#CC(=C(N)Sc1ccc(N)cc1)c1ccccc1C(F)(F)F	-	-	-	-	-	0
CCOC(=O)C1=C(c2ccccc2)N=c2s/c(=C\c3cccc(O)c3)c(=O)n2C1c1cccs1 (stereo not given)	0	?	?	14.1µM	0	?
O=[N+]([O-])c1ccc(/C=C/c2ccnc3ccccc23)c([N+](=O)[O-])c1	-	0	-	0	-	-
CN1CCC(CNc2ccc3ncc(-c4cccc(OC(F)(F)F)c4)n3n2)CC1	-	-	-	-	-	24.3µM
CC(=O)Nc1ccc(N/C(N)=N/c2nc(C)cc(C)n2)cc1	0	0	0	0	0	0
Cc1ccc(NS(=O)(=O)c2ccc3[nH]c4c(c3c2)CCCCCC4)cc1C	-	?	?	0	0	0
CCOC(=O)c1c(-c2ccccc2)oc2ccc(NS(=O)(=O)c3ccccc3)cc12	-	16µM	?	0	-	?

Screens (PubChem)
